About 83,000 compounds went through this panel and 20% of them were active in at least one assay; those are over-represented in the sample as a whole.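 Cells were grown in 96-well plates and exposed to the test compound at a single concentration for 48 hours; results are reported as percent growth, with values below 10 considered active.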 Unmarked numbers belong to inactive results. The source made the active and inactive calls.

This assay has as its system HOP-62 NSCLC. In words: NCI-60 one-dose screen, 48 h (100 = growth as untreated, 0 = no growth, -100 = all killed). The following applies: 10 µM unless noted.
`CCOC(=O)c1ccc(N(CCC(=O)O)C(C)=O)cc1`: the growth was 108%.

With `Nc1c(C(=O)Nc2cccc(Cl)c2)sc2ncc(Br)cc12`, the growth was 75.4%.

As to `CSC(=S)N/N=C(\C)c1ccccn1`, the growth was 21.6%.

Consider `CC(=O)O[C@H]1[C@H](CC#CC#CC[C@@H]2C[C@]3(C)[C@H]4CC=C5[C@H]6[C@@H](C)[C@H](C)CC[C@]6(C(=O)NCCCCCCCCN)CC[C@@]5(C)[C@]4(C)CC[C@H]3C(C)(C)[C@H]2OC(C)=O)C[C@]2(C)[C@H]3CC=C4[C@H]5[C@@H](C)[C@H](C)CC[C@]5(C(=O)NCCCCCCCCN)CC[C@@]4(C)[C@]3(C)CC[C@H]2C1(C)C`, for which the growth is 96.7%.

With `CC(C)COC(=O)NC(C)(C)C`, the growth is 107%.

As for `CCC(=O)NC(O)C(Cl)(Cl)C(C)Cl` (centres undefined), the growth is 102%.

`C#CCNC(=S)N/N=C(\C)c1ccccn1`: the growth is 26.5%.

Regarding `COc1ccc(-c2nnc(SCC(=O)Nc3ccc(C(=O)/C=C/c4ccc(Cl)cc4)cc3)n2-c2ccccc2)cc1`, the growth is 100%.

Take `CC1CCN(Cc2ccc(NC(=O)c3cc4ccc5cccnc5c4[nH]3)cc2)CC1`: the growth was 26.2%.

Consider `CC(C)N1CCN(c2ccncc2S(=O)(=O)N2CCN(C)CC2)CC1`, for which the growth is 106%.

`O=C(/C=C/c1ccccc1)n1c(-c2ccccc2)nc2ccccc21`: the growth is 105%.

Turning to `COC1CC(N)C2OC(c3ccccc3)OCC2O1` (centres undefined), the growth is 114%.

For the compound `COc1cccc(NC(=O)[C@H](C(C)C)n2c(=O)[nH]c3ccccc3c2=O)c1`, the growth was 102%.

Regarding `COc1ccc(-c2cnc3ccnn3c2-c2cc(OC)c(OC)c(OC)c2)cc1`, the growth was 40%.

For the compound `COc1cc2cc(C(=O)Nc3ccccc3)c(N)nc2cc1OC`, the growth is 47.7%.

For the compound `O=C(C=P(c1ccccc1)(c1ccccc1)c1ccccc1)CCl`, the growth was 13.9%.

In the case of `CCCCCCCCCCCCCCCCS(=O)(=O)Nc1cc(C(=O)NN)cc(C(=O)NN)c1`, the growth is 76.1%.

On to `COS(=O)(=O)CCN(CCOS(C)(=O)=O)S(C)(=O)=O`, for which the growth is 109%.

In the case of `CCn1c(CN2CCN(Cc3ccccc3)CC2)nc2cc(NC(=O)c3cccs3)ccc21`, the growth was -81.6% (active).

With `CC(=O)c1ccc(-n2c(-c3cc(-c4ccsc4)n[nH]3)n[nH]c2=S)cc1`, the growth is 112%.

Turning to `CCN(CC)Cc1cc(Nc2ccnc3cc(Cl)ccc23)cc(-c2ccc(Cl)cc2)c1O`, the growth was -46.1% (active).

`O=C(NCC(c1ccsc1)N1CCCCCC1)c1ccc(C(F)(F)F)cc1` (centres undefined): the growth is 113%.

On to `COc1cc(NC(C)CCCN)c2ncccc2c1Oc1ccc(Cl)cc1` (centres undefined), for which the growth is 77.7%.

`O=C(c1ccccc1)N(CCCCl)C(=O)N(CCCCl)C(=O)c1ccccc1`: the growth is 86.7%.

Turning to `COc1ccc(C2=CC(c3ccc(OC)cc3Br)N3C=CSC3=N2)cc1` (centres undefined), the growth was 75.6%.

Consider `CC(=O)c1nn(-c2ccccc2)/c(=N\N=C\c2coc3ccc(F)cc3c2=O)s1`, for which the growth was 85.6%.

`O=C(c1ccc(C(F)(F)F)c(Cl)c1)N(Cc1ccc(Cl)cc1)c1ccc(-c2cc(C(F)(F)F)[nH]n2)c(O)c1`: the growth was -4.7% (active).

In the case of `C/C(=N\OC(=O)Nc1cccc(Cl)c1)c1ccccc1`, the growth was 95.8%.

As to `C/C(=C\C(=N\N=C(N)N)c1ccc(Cl)cc1)c1ccc(Cl)cc1`, the growth was -86.3% (active).

With `O=C(NO)c1ccc(NCc2csc3ccccc23)cc1`, the growth was 65.3%.

For `C#CC[C@@H]1C[C@]2(C)[C@H]3CC=C4[C@H]5CC(C)(C)CC[C@]5(C(=O)NCCCCN)CC[C@@]4(C)[C@]3(C)CC[C@H]2C(C)(C)[C@H]1OC(C)=O`, the growth was 92.2%.

For `Oc1ccc(Cl)cc1-c1cc(-c2ccccc2Cl)[nH]n1`, the growth is 63.3%.

For `CC1C2CCC(C2)C1COCCOCCO` (centres undefined), the growth was 108%.

Take `O=C1C(Cl)=C(N/N=c2/[nH][nH]/c(=N/NC3=C(Cl)C(=O)c4ccccc4C3=O)c3ccccc23)C(=O)c2ccccc21`: the growth is -10.5% (active).

On to `COc1ccc(/C=c2\c(=O)n(-c3ccccc3)c3nn4c(n23)=NNC42CCCCC2)cc1`, for which the growth was 87.7%.

With `CCNC(=S)N(Cc1ccccc1)Cc1ccccc1`, the growth is 94.5%.

As for `N#CC1=C(N)Oc2nc[nH]c(=O)c2C1c1cccs1` (centres undefined), the growth was 105%.

On to `CCN(C(=O)Nc1cccc2ccccc12)c1ccccc1`, for which the growth was 93.6%.

For `COc1ccc(-c2nc(-c3cc(OC)cc(OC)c3)[nH]c2-c2ccc(OC)cc2)cc1`, the growth was 91.8%.
